D1 PAM: Potentiators of Human D1 Dopamine Receptor: qHTS; HEK293 TREx D1 cells, calcium flux, dopamine EC20 potentiation; potentiation, % at 10 µM; D(1A) dopamine receptor (Homo sapiens), P21728; actives 0.036% (n = 360,000); AID 504651, 2011; in the data active = potentiation above about 30%
Target sequence (P21728 whole entry, looked up): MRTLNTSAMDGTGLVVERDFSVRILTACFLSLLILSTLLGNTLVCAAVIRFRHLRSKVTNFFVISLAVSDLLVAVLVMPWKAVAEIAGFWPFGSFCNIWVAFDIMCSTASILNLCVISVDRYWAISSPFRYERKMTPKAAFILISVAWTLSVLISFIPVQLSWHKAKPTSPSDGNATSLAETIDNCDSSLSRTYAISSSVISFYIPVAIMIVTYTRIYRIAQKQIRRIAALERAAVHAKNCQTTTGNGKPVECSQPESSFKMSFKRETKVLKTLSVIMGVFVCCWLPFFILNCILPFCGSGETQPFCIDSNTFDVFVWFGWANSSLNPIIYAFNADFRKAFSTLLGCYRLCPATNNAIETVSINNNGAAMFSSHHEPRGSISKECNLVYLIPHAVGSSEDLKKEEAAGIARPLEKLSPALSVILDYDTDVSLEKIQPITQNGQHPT
D1 agonist: Allosteric Agonists of the Human D1 Dopamine Receptor: qHTS. actives 1% (n = 360,000). HEK293 T-REx D1 cells, calcium flux, agonist mode. activation, % at 2 µM; in the data active = activation above about 30%
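Agonism was scored from calcium flux recorded over 180 s (1 read/s) after pintool compound addition, following a 10-cycle baseline. Cells were inducible force-coupled HEK293 TREx D1, plated overnight at 30 C and loaded with no-wash calcium dye.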
D3 ag: qHTS of D3 Dopamine Receptor Agonist: qHTS; actives 0.58% (n = 410,000); D3R DiscoveRx beta-arrestin cells, luminescence, 90 min; max activation, %; in the data active = max activation above about 30%
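Agonist mode: compounds and dopamine controls were applied to plated cells for 90 min at 37 degrees C after an overnight attachment at 1500 cells/well. Luminescent read-out followed 30 - 60 minutes at room temperature with DiscoveRx detection reagent.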
D3 antag: qHTS of D3 Dopamine Receptor Antagonist: qHTS; D(3) dopamine receptor (Homo sapiens), P35462; actives 2.5% (n = 360,000); D3R cells, DiscoveRx beta-arrestin luminescence, antagonist mode; active compounds read low; max response, negative = inhibition, %; in the data active = max response below about -50%; inconclusive = no clear call, values can overlap the other calls
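Cells expressing the human receptor were seeded at 1500 cells/well, incubated overnight at 37 degrees C in 5% CO2, then exposed to library compounds with dopamine controls for 90 minutes at 37 degrees C before luminescent detection.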
D1 antagonist: Antagonist of Human D 1 Dopamine Receptor: qHTS. D(1A) dopamine receptor (Homo sapiens), P21728. activity change, negative = inhibition, % at 10 µM. HEK293 TREx D1 cells, calcium flux, dopamine EC80; active compounds read low. actives 3.2% (n = 360,000); in the data active = activity change below about -30%
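Kinetic fluorescence of a calcium dye serves as the read-out. D1-expressing Hek293 Trex cells, induced overnight at 30 C, are exposed to compound for 180 s before an EC80 dopamine addition, then read 180 s further.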
Of the large screens only hits and unclear results are named; the others gave an inactive call; ! = repeats disagree. An excerpt weighted towards active compounds, which were near 6% of everything screened.

O=C(Cn1cnc2c(cnn2-c2ccccc2)c1=O)N1CCOCC1	none
Cc1ccc(C(=O)c2cn(Cc3ccc(F)cc3)c3nc(C)ccc3c2=O)cc1	none (no result: D3 antag)
CCOC(=O)c1[nH]c2ccccc2c1NC(=O)c1ccccc1F	none (no result: D3 antag)
O=c1[nH]c(CN2CCN(c3ccccc3)CC2)nc2scc(-c3ccccc3)c12	D3 ag 107.9
CCn1c(NC(=O)c2ccc(COc3ccc(C)cc3[N+](=O)[O-])o2)nc2ccccc21	D3 ag 37
O=C1CC(c2nc3ccccc3n2CCCOc2ccccc2)CN1c1ccc(F)cc1 (centres undefined)	none (no result: D3 antag)
Cc1cccnc1N(C(=O)Nc1cccc(Cl)c1)C1=NCC(C)(C)S1	D1 antagonist -31
CN(C)c1ccc(C(=O)NN2C(=O)c3ccccc3C2=O)cc1	D1 antagonist -32.1
CC1=Nc2ccccc2/C1=C\c1sc(Nc2ccc(C)cc2)nc1O	D3 antag -54
Cc1ccc(S(=O)(=O)N2CCCC(C(=O)Nc3ccc(C(=O)O)cc3)C2)cc1Cl (centres undefined)	D1 antagonist -33
COc1ccc(NC(=O)CO/N=C2/CCCc3nonc32)c(OC)c1	D1 antagonist -32
COC(=O)c1ccccc1NC(=O)CSc1nnc2cc(C)c3cc(C)cc(C)c3n12	none (no result: D3 antag)
CCOc1ccccc1CN1CCN(C/C=C/c2ccc(OC)cc2)CC1CCO (centres undefined)	D3 antag inconclusive
CSc1ccc(CN(C)C(=O)c2ccc(S(=O)(=O)Nc3c(C)n(C)n(-c4ccccc4)c3=O)cc2)cc1	none (no result: D1 PAM, D1 agonist, D1 antagonist)
Oc1ccc(Cl)cc1CNCc1ccc(Cl)nc1	D1 agonist 42, D3 antag -65 (no result: D1 antagonist)
COc1ccc(Br)cc1CNC(=O)C1CCN(c2nnc(-n3cccc3CNc3ccc(C)cc3)s2)CC1	none (no result: D3 antag)
CCCN1CCC(N(CCc2ccccc2)Cc2ccccc2)CC1	D3 antag -97
Cc1ccc(C)c(N(C)C(=O)CCNC(=O)Cn2cnc3ccccc3c2=O)c1	none (no result: D3 antag)
CCOC(=O)c1c(NC(=O)c2cc(-c3ccc(OC)cc3)on2)sc(C)c1C	none (no result: D3 antag)
CCN(CC)S(=O)(=O)c1ccc(NC(=O)c2cccs2)cc1	none
COc1ccc(CCNC(=O)c2cc(C(=O)c3cc(Cl)ccc3O)cn(CCc3ccc(OC)cc3)c2=O)cc1	none
O=C(Nc1ccc(Cl)cc1)N1CCN(c2ccccc2)CC1	none
Cc1cn2c(N)c(/C=C3\C=Nc4ccccc43)c(=O)nc2s1	none
O=C(C[n+]1cccc(CNC(=O)c2ccc(OC(F)F)cc2)c1)Nc1ccc(SC(F)F)cc1	none
Cc1cc(C)cc(C(=O)NC(=S)Nc2ccc(-c3cc4ccccc4oc3=O)cc2)c1	D1 antagonist -57
c1ccc(CC2CNc3ccccc3CN2)cc1 (centres undefined)	D3 antag -51.8
CC(C)Oc1ccc(C(=O)OC(C)C(=O)NC2CCCCC2C)cc1 (centres undefined)	D1 antagonist -48
CCCCn1c(=O)cc(N2CCOCC2)[nH]c1=O	D1 antagonist -46
CC(C)(C)c1ccccc1OCCOCCN1CCCCCC1	D3 antag -62 (no result: D1 antagonist)
O=C(NC(c1ccc(F)cc1)c1ccc2ccccc2n1)C1CCN(CCOc2ccc(F)cc2)CC1 (centres undefined)	D3 antag inconclusive (no result: D1 PAM, D1 agonist, D1 antagonist)
Cc1ccc(C(C)(C)C)c(OCCOCCN2CCCC2)c1	D3 antag -54
CC1(C)CC(=O)C2=C(C1)OC(N)=C(C#N)C2c1cccc(OC(=O)c2ccco2)c1 (centres undefined)	D3 antag -90.4
CCOc1ccc(S(=O)(=O)N2CCCC(C(=O)NCc3ccncc3)C2)cc1Cl (centres undefined)	D1 antagonist -31
Cc1cccc(C)c1NC(=O)N1CCC(n2c(=O)[nH]c3ccccc32)CC1	none (no result: D1 PAM)
Cc1cccc(CCN(C(=O)c2snc(C(N)=O)c2N)C(C(=O)NCC2CCCO2)c2ccc(F)cc2)c1 (centres undefined)	none
CCCCN(CC)CCNC(=O)Cn1cnc2sc(C)c(S(=O)(=O)N3CCN(c4ccccc4OC)CC3)c2c1=O	none (no result: D3 antag)
Cc1ccccc1NC(=O)Cn1c(=O)oc2cc(Br)ccc21	none (no result: D3 antag)
O=C(NCc1ccccc1)c1cccc(COc2ccccc2Cl)c1	none
COc1cccc(Cn2nnc(C(=O)NCc3ccc(F)cc3)c2N)c1	D1 antagonist -50.5
COc1ccc(-c2cn3cccnc3n2)cc1NC(=O)Nc1cc(C)ccc1C	none (no result: D3 antag)
Cc1cccc(C)c1OCC(=O)NCC1(N2CCOCC2)CCCCC1	none (no result: D3 antag)
CCN(Cc1ccc(NC(C)=O)cc1)CC1CCCN(CCc2cccc(OC)c2)C1 (centres undefined)	D3 antag -51.6
COc1ccc(S(=O)(=O)c2c(SC)nn(CC(=O)Nc3ccc(C)c(Cl)c3)c2N)cc1	none (no result: D3 antag)
CNS(=O)(=O)c1cccc(C(=O)NCC(c2ccco2)N(C)C)c1 (centres undefined)	D1 antagonist -35
O=C(Nc1ccccc1C(F)(F)F)NC1CCCCCCC1	D1 antagonist -31
Cc1ccc(-c2noc(CSc3nnc(C)n3-c3ccc(F)cc3)n2)cc1	none (no result: D3 antag)
Cc1cc(Br)cn2c(Cc3cccc(Cl)c3)c(-c3ccco3)nc12	D3 antag -63 (no result: D1 PAM, D1 agonist, D1 antagonist)
COc1ccc(/C(C#N)=C/c2ccccn2)cc1	none
CCOC(=O)c1cccc(NC(=O)NCCc2c(C)nn(C)c2C)c1	none (no result: D3 antag)
CCNC(=S)NNC(=O)c1cc(-c2cc(C)ccc2C)nc2ccccc12	D1 antagonist -31
CCN(CC(=O)Nc1cc(OC)ccc1OC)Cc1nc2ccccc2c(=O)[nH]1	D1 antagonist -39
COc1ccc2c(c1)CC(C(=O)Nc1cc(Cl)ccc1C)CO2 (centres undefined)	D3 ag 67.5 (no result: D3 antag)
COc1ccccc1-c1cc(C(=O)NC(C)C)no1	none (no result: D1 PAM, D1 agonist, D1 antagonist)
COc1cccc(NC(=O)Cn2c(CCC(=O)O)ccc2-c2cccs2)c1	none
Cc1ccc(S(=O)(=O)N2CCN(C)CC2)cc1-c1nnc2c3ccccc3c(C)nn12	D1 antagonist -33
COc1ccc(CN2C(=O)C(Cc3ccccc3)Nc3ncnc(N4CCOCC4)c32)cc1 (centres undefined)	D3 antag inconclusive

From PubChem BioAssay
